# Results published in the supplement of paper PMC3334620.
# The full ranking holds about 33,000 sequences; the median of “E-score (-0.5 to 0.5)” is about -0.0014, and the highest 2% start at about 0.25. Only a selection was taken, and the highest values are over-represented in it overall.
# Target: T1, Cad1 (UniProt P24813)
# T1 sequence: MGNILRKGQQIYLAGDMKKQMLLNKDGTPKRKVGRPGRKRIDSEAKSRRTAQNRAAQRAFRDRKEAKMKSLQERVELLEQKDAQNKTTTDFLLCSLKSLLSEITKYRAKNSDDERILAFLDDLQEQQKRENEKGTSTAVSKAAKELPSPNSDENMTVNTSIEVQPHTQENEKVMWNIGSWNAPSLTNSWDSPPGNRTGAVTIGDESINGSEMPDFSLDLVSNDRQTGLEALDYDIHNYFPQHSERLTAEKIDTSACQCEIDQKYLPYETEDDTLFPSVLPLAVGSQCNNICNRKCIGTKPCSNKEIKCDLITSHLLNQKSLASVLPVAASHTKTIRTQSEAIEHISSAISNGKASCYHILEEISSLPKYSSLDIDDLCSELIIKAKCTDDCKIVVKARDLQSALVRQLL
# Assay: PBM E-score (8-mer binding enrichment) (E-score (-0.5 to 0.5)); higher = stronger / more preferred TF binding
# Settings: protein concentration: 100 nM; construct: GST-full length
# Method in brief: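 Each ungapped eight-base word and its reverse complement, pooled, received an E-score from the Universal PBM Analysis Suite. Underlying scans, normalised with masliner, recorded fluorescent anti-GST bound to GST-tagged yeast transcription factors. These were applied at about 100-200 nM to universal all-10-mer Agilent arrays double-stranded by primer extension.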
row,Sequence,PBM E-score
1,ACCCGTTC,-0.0216
2,CCCACGGA,-0.117
3,CCTTATAG,-0.219
4,CGACAGTC,-0.12
5,GTGACAAA,0.229
6,ATAATACA,0.263
7,ACTAACTA,0.00503
8,ATGAATAG,0.0469
9,CCGCAGAA,0.179
10,AATAATTG,0.0365
11,CACTAGAA,-0.0573
12,ATGGCCAA,-0.046
13,TATTACAA,0.152
14,AACCAATT,0.297
15,CACGACAG,0.0344
16,GGTAGCCA,-0.0237
17,GAACTCGA,0.0968
18,AGGGGACG,-0.189
19,ACGAAACA,0.192
20,CAGCCATG,-0.077
21,GCATCTAA,0.194
22,AGGATCTA,-0.266
23,GTTAGTCA,0.266
24,AGCGCAAA,0.189

row,Sequence,PBM E-score
1,TCTAATCA,0.181
2,AATATATG,0.236
3,ATGAAAAT,0.0649
4,CGTCAAAC,-0.0838
5,CATGGAAA,0.161
6,AACGCACC,-0.0282
7,GCGAGGCC,-0.113
8,GTATATTA,0.115
9,AACCTGCC,-0.164
10,CCTGATCG,-0.0975
11,GCTATTAC,0.098
12,AAATATTA,0.298
13,AATTTAAG,0.0522
14,ATATTTGC,0.306
15,AGCGAAGA,-0.118
16,AGCTCCAC,-0.0867
17,TGATATAA,-0.0984
18,GCATCGAC,-0.0789
19,AATAATAC,0.205
20,GCCGCGGC,0.347
21,CTTACAAC,0.118
22,AAGCGCTG,0.212
23,AATCACGT,0.184
24,GATCAGCA,0.141

row,Sequence,PBM E-score
1,GTTTATAA,0.264
2,AGGACCCA,-0.22
3,CAGCCACC,-0.0873
4,AAAATATC,0.198
5,ATGTTTCC,-0.00726
6,ACAACCAT,0.281
7,GCTCGCTA,-0.0118
8,CTGTTAAC,0.258
9,ACCGCGAG,-0.00282
10,ACGATCGG,0.0625
11,AATTATCG,0.247
12,CTGACAAC,0.0707
13,AGATCAGG,-0.128
14,TAACAATA,0.165
15,AAACGAAA,0.287
16,CTGGCTGC,-0.0751
17,AAGACAAG,0.0865
18,GGATATTA,0.163
19,ACAATTAA,0.148
20,ATCAGTTA,0.212
21,GATATACA,0.0899
22,CGTACACG,0.0454
23,AAGCCATC,0.0891
24,CCAACGCA,0.0411

row,Sequence,PBM E-score
1,ATAATTAG,0.285
2,ACTTCCAC,0.00186
3,GCTGAGCC,-0.119
4,GCGTCGAC,0.252
5,ATTACATG,0.301
6,CGTCCGAA,0.1
7,ACTAAAAC,0.116
8,ACGCATTA,0.145
9,ATTGCGCG,0.307
10,GTATCTTA,0.287
11,AAAAATTA,0.254
12,TTCGACAA,0.0549
13,CTTATCAA,0.256
14,AGGGTTAG,-0.153
15,AGAGCTTC,-0.181
16,ATGCGCAA,0.107
17,ATAAGCCA,0.063
18,ACTGCGCG,0.0621
19,GCCCTAAA,-0.269
20,CTTCGTAA,0.0607
21,TAACATAA,0.287
22,GCAATTGA,0.118
23,ATCATAAT,0.144
24,ACCAAGGC,-0.0921

row,Sequence,PBM E-score
1,ACTAATAT,0.302
2,ATGAACGG,-0.0252
3,TCCGCGGA,0.311
4,AAACGTTG,-0.0452
5,ATTTAATC,0.285
6,ACGGGCAA,-0.05
7,ACCCTCTA,-0.192
8,AAATAATC,0.198
9,TATTGCAA,0.19
10,AATCTGCG,0.00478
11,CAGAAGAC,0.0287
12,CTCGTAAG,0.264
13,CGTAACAC,0.124
14,GATTAACC,0.02
15,GTCTCCTA,-0.194
16,CGCGCGAG,0.302
17,AGTACGAA,0.22
18,AAGCCGGT,-0.024
19,AACACAGG,-0.0364
20,ACTTCACT,-0.00075
21,AATAACGG,0.253
22,GAAAGTAC,-0.0278
23,GTTGTACA,0.286
24,AGGTCCCG,-0.0309

row,Sequence,PBM E-score
1,GGTGCATA,0.00671
2,AAATTACC,0.081
3,TAATCGAA,0.35
4,AAACTCAT,0.253
5,AATTCGGG,0.0637
6,TCTTATAA,0.0694
7,ATTCATGA,0.0482
8,TGTTGGAA,0.192
9,CACCATCA,0.0657
10,ACCCACTA,0.107
11,AGATGGGA,-0.204
12,AGTCGCGG,-0.179
13,ATTAGATC,0.03
14,CCCCAAGG,-0.307
15,TAGGTCGA,0.131
16,AGCTTACC,-0.0175
17,ATCAACCC,0.0896
18,AACGGGAC,-0.148
19,AGGCTACT,-0.196
20,ATATTACC,0.28
21,TATACTAA,0.107
22,AAAATTTG,0.196
23,CACGCACG,-0.131
24,ATAAATAG,0.121

row,Sequence,PBM E-score
1,TACTTATA,0.0796
2,TCAGCACA,0.172
3,CGCATTCC,-0.216
4,GTATTAGA,0.26
5,CGGCGCGC,0.258
6,CGACAAAA,0.136
7,AATTTTGT,0.143
8,ATAGTAAA,0.225
9,GTTTATCA,0.173
10,TAACTCGA,0.275
11,GAGTATCA,-0.045
12,ACATGGAT,0.0578
13,AGCGCGCG,0.311
14,ATTTCCAA,-0.03
15,ATTTTTAC,0.0299
16,ATTGTCCA,0.132
17,CCGCGAGA,-0.102
18,CCTCCAGA,-0.208
19,GGAGATCA,-0.0337
20,AGTATTAA,0.0712
21,CCCGCGGG,0.0407
22,CCTGATTA,0.31
23,AGCCGCTG,-0.0754
24,CCGCGCGC,0.144

row,Sequence,PBM E-score
1,AATCCGAC,0.00376
2,AGCGCGCT,0.152
3,ATCCGTTC,0.229
4,GTTACTCA,0.182
5,CGGGTTTA,-0.0209
6,CTATAGCA,-0.0148
7,AACCCTCG,-0.0276
8,ACAGACAC,0.122
9,ATACATAC,-0.195
10,ACTCTCGG,-0.0764
11,CTAAGCAC,0.294
12,GCTGCCCC,-0.107
13,CGCATATA,-0.0685
14,CCAGTTTC,-0.155
15,CGAACTCC,0.0429
16,GCGAGTTA,0.0928
17,TAATTACA,0.265
18,GCACGTGC,0.32
19,AAACATAG,-0.0611
20,ATTAAAAT,0.253
